# Compounds with a hit are over-represented: about 3.7% of the library has one in this group of screens.
# ELG1 DNA repair: blocks ELG1-dependent DNA repair in HEK293T cells; HEK293T ELG1-luciferase reporter, luminescence, 16 h; DNA damage induced by 5-fluorouridine; Potency, µM (titrated, usually from 46.1 µM), inactives show at the top dose activity change, negative = inhibition, most hits filed as inhibitors; hit rate 2.3% among 330,000; AID 504467; further: on the % scale 0 is the no-effect control and ±100 the full control effect; nearly all actives have a fitted effect of over 55% in size
#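 Step one: seed 2,000 cells per well. Step two: pin-transfer compound or DMSO alongside 5-fluorouridine. Step three: incubate 16 hr, 37 °C, 5% CO2. Step four: add ONE-Glo, wait 30 min, read luminescence.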
# Nrf2 activator: activates Nrf2 signaling. AREc32 ARE-luciferase reporter (MCF7-derived line), luminescence, 24 h. Potency, µM (top dose mostly 46.1 µM), without a hit: at the top dose activation, hits mostly activators. hit rate 0.31% among 410,000. AID 624171; further: % of control where 0% means no effect; nearly all actives have a fitted effect of over 65% in size
#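 AREc32 cells carrying an ARE-driven firefly luciferase reporter were seeded at 1000 cells/well in OPTI-MEM with 5% FBS, then exposed to compound for 24 hr at 37 deg C. Luminescence was read with Steady-Glo after 30 min at RT.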
# Nrf2 block: Nrf2 pathway inhibition | AID 504444 | hit rate 2.1% among 360,000 | Potency, µM (titrated, usually from 46 µM), for inactives: at the top dose activity change, negative = inhibition, usual class: inhibitors | A549 ARE-Fluc reporter, luciferase luminescence, 18-24 h; further: on the % scale 0 is the no-effect control and ±100 the full control effect; nearly all actives have a fitted effect of over 60% in size
#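 Two sequential reads on A549 ARE_Fluc cells exposed to compound for 18-24 h: a CellTiter-Fluor fluorescence read for viability, then a luciferase luminescence read for Nrf2/ARE activity.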
# A549 viability: counter-screen for Nrf2 inhibitors: cytotoxicity in A549 cells. hit rate 0.16% among 390,000. A549 ARE-Fluc cells, CellTiter-Fluor viability, 18-24 h. Potency, µM (highest dose often 46 µM), inactives show at the highest dose activity change, negative = cytotoxicity, actives largely listed as inhibitors; further: on the % scale 0 is the no-effect control and ±100 the full control effect
#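 A549 ARE-Fluc cells in 5% FBS OPTI-MEM, 5000 cells/well, rested 2 h then exposed to compounds in concentration-response for 18-24 h at 37 °C. Viability by CellTiter-Fluor fluorescence (Ex 405/Em 525) after 30 min; luciferase luminescence (BugLite, 15 min, RT) read afterwards.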
# Numbers without * were called inactive; ? = inconclusive; nt = not tested or not shown; [ ] = another dose, or the depositor's remark. The call rests on the fitted dose curve; in most records, active means well fitted curve in the direction sought with a large enough effect; inconclusive means small, poorly fitted or top-dose-only effect, or another doubt; inactive means no such curve, though single readings can be large; an effect the other way counts as inactive or inconclusive. Potency means the concentration at half of the fitted maximal effect.
SMILES,ELG1 DNA repair,Nrf2 activator,Nrf2 block,A549 viability
CC(C)c1nnc(NC(=O)C2CCN(C(=O)C(C)(C)C)CC2)s1,nt,nt,-10.0%,9.8%
Cc1cc(C)c(NC(=O)Cn2c(=O)n(Cc3ccc4c(c3)OCO4)c(=O)c3ccccc32)c(C)c1,nt,-0.3%,-8.5%,-6.1%
Cn1nc(C(F)(F)F)c(/C=N/OC(=O)c2ccccc2Cl)c1SCc1ccc(Cl)cc1,-4.9%,-0.9%,20.6µM*,?
CC(/C=C1\SC(=O)N(CCCC(=O)O)C1=O)=C\c1ccccc1,?,-2.6%,2.31µM*,-0.7%
O=C1CC(C(=O)NC2CCCCC2)C(c2ccccc2)O1 (stereo not given),12.8%,0.1%,11.7%,-1.1%
CC1CCCN(c2ccc(C(=O)Nc3cccnc3)cc2[N+](=O)[O-])C1 (stereo not given),14.6µM*,6.0%,?,-20.0%
CC(NC(=O)CCCCCN1C(=O)c2ccccc2C1=O)c1ccc2c(c1)CCCC2 (stereo not given),?,0.4%,-17.5%,-2.2%
CC(C)Oc1ccc(CCC(=O)N/N=C/c2ccc3c(c2)OCO3)cc1,-9.0%,-0.6%,-10.7%,-2.7%
COc1ccc(CSc2nc(O)cc(=O)n2CC(C)C)cc1F,6.1%,1.9%,?,-0.2%
CCC(=O)N(C)CCc1cc2c(c(OC)c1/C=N/NC(=O)[C@H]1C[C@@H]1c1ccccc1)OCO2,?,-1.1%,19.8%,-5.5%
Fc1ccc(NC(=S)N2CCN(C/C=C/c3ccccc3)CC2)c(F)c1,?,5.9%,20.6µM*,-30.0%
Cc1ccc(C(=O)N/N=C/c2ccc(-c3cccc(Cl)c3)o2)cn1,?,-0.5%,-21.5%,-18.6%
CCCCCNC(=O)C(C#N)c1nc2ccccc2nc1N1CCCC1 (stereo not given),13.7%,1.8%,1.7%,8.1%
COc1cc(CSc2nnnn2-c2ccc(C)cc2)cc(OC)c1OC,0.0%,-0.2%,6.51µM*,-8.0%
COc1ccc(/C=N/NC(=O)c2ccco2)cc1Cn1nc(C)c([N+](=O)[O-])c1C,-2.5%,4.2%,16.4µM*,?
CCCCN(C(=O)c1cc2c(s1)CCC2)c1c(N)n(CCC)c(=O)[nH]c1=O,5.0%,-0.4%,12.7%,-16.0%
Cn1c(=O)c2c(nc(N/N=C/c3ccc(OC(=O)c4ccco4)cc3)n2Cc2ccccc2Cl)n(C)c1=O,16.4µM*,1.5%,15.2%,0.8%
O=S1(=O)C=C(N2CCCCC2)c2ccccc21,4.3%,12.6µM*,0.8%,-4.0%
Cc1onc(-c2c(Cl)cccc2Cl)c1C(=O)OCC(=O)c1ccccc1,1.3%,-0.3%,-24.8%,13.4%
Cn1nc(-c2ccccc2F)c2cc(C(=O)NCc3ccccc3Cl)sc21,nt,0.8%,-12.3%,1.3%
CCOC(=O)c1cnn(-c2ccc(NS(=O)(=O)c3ccc(Cl)cc3)cc2)c1C(F)(F)F,23.1µM*,-0.8%,-21.4%,1.6%
CC(=O)c1c(C(C)=O)c(C)n(-c2nc(-c3ccc(Br)cc3)c(C)s2)c1C,?,-0.3%,25.9µM*,?
Cc1n[nH]c(=S)n1/N=C/c1ccc(-c2ccccc2[N+](=O)[O-])o1,?,10µM*,nt,?
COc1ccccc1Nc1nc(-c2c(C)nc3ncccn23)cs1,-17.7%,7.5%,11.6µM*,?
COC(=O)COc1ccc(-c2nccc(-c3ccccn3)n2)cc1,?,-1.7%,7.31µM*,-8.2%
SMILES,ELG1 DNA repair,Nrf2 activator,Nrf2 block,A549 viability
Nc1ncc(-c2ccccc2)n1CC1CCCO1 (stereo not given),9.8%,2.1%,16.4µM*,nt
CCC1C/C(=C\c2cccnc2)C(=O)/C(=C/c2cccnc2)C1 (stereo not given),2.59µM*,0.0%[9.22 µM],?,-15.2%
O=C(c1ccc(CS(=O)Cc2ccc(Cl)cc2)o1)N1CCN(c2ccc(F)cc2)CC1 (stereo not given),23.1µM*,0.4%,?,1.0%
Cc1ccc(-c2nc(CN(C)Cc3ccc4nccnc4c3)c(C)o2)s1,-14.6%,0.0%,-17.1%,-10.5%
COc1cc(-c2ccc3ncnc(NCc4nc(C)cs4)c3c2)cc(OC)c1OC,nt,nt,?,-2.3%
N#CC1(NC(=O)CN2C(=O)c3ccccc3C2=O)CCCCC1,22.2%,-0.8%,-16.9%,0.0%
CCn1c2c(c(=N)c3c1CCC3)CCC2,0.1%,-0.1%,31.0%,-0.6%
c1ccc(-c2csc3ncnc(NCc4ccccn4)c23)cc1,11.6µM*,11.7%,?,-3.9%
CCOC(=O)N1CCN(C(=O)CSc2nc3c([nH]c4ccccc43)c(=O)n2C)CC1,2.59µM*,-1.2%,?,-1.3%
O=C1NC[C@H](c2ccccc2)OC(=O)[C@@H](Cc2ccc(F)cc2)CC/C=C/C[C@H]1CC(=O)N(CCO)Cc1ccccc1,5.17µM*,-5.1%,?,nt
COc1ccc(-c2noc(N3CCC(C(=O)NC(C)c4ccccc4)CC3)n2)cc1 (stereo not given),13µM*,-0.4%,23.1µM*,-20.1%
CC(=O)N1CCc2cc(CNS(=O)(=O)c3cccs3)ccc21,nt,3.8%,nt,0.6%
N#CC1(NC(=O)Cn2ncc(Cl)c(Cl)c2=O)CCCCC1,5.8µM*,?,-15.5%,-7.8%
N#Cc1cccc(NC(=O)CNc2cccc(S(=O)(=O)N3CCCCC3)c2)c1,?,-0.2%,?,-20.9%
Cc1ccccc1-n1c(SCC(=O)Nc2ccccc2Cl)nc2n[nH]c(C)c2c1=N,-3.0%,0.3%,?,-10.3%
CCOC(=O)c1c(NC(=O)COC)sc2c1CCCC2,-8.0%,-0.6%,1.4%,14.4%
O=C(c1ccco1)N1CCN(/C=C2\Nc3ccccc3C(=O)N2c2ccc(F)cc2)CC1,nt,nt,-5.3%,-0.6%
Cc1cccc(NC(=O)c2cccc(S(=O)(=O)N(C)c3ccccc3)c2)n1,-12.7%,9.9%,14.6µM*,?
COc1cc(SC)ccc1C(=O)N(CC(=O)Nc1ccccc1Br)Cc1ccco1,-8.4%,10.6%,-7.3%,-2.4%
CCOc1ccc(Nc2nc(Cc3nnc(SCC(=O)c4ccc(C)c(C)c4)o3)cs2)cc1,23.1µM*,-0.3%,?,-10.0%
Cc1cccc(NC(=O)CCc2nc3sc4c(c3c(=O)[nH]2)CCCC4)c1,10.7%,0.2%,7.6%,0.0%
COc1cccc(C2CC(=O)Nc3cc4c(cc32)OCO4)c1OC(C)C (stereo not given),nt,-0.1%,?,-12.9%
COc1ccc(N(CC(=O)Nc2ccc3c(c2)OCCO3)S(=O)(=O)c2c(C)noc2C)cc1,-11.3%,1.9%,?,-1.7%
O=C(Oc1c(CN2CCOCC2)cc(Cl)c2cccnc12)c1ccccc1Br,8.2µM*,10.9%,7.3%,-5.2%
CC(=O)N1CCN(c2ccc(NC(=O)c3ccc(N4CCCC4)c([N+](=O)[O-])c3)cc2Cl)CC1,?,0.2%,23.1µM*,-14.1%
COCCCNC(=O)c1ccc(-n2c(-c3ccccc3)cc3c2CCCCC3)cc1,nt,?,?,-13.8%

# Screening data (PubChem)
